Bioassay records as filed in PubChem.
The list is not random: actives were taken first. Their share in the collection is about 0.98%.
Yp Topo-I inh: Y. pestis Topo-I inhibition via cleavage products; Y. pestis Topo-I cleavage product accumulation, plate reader; activity, % at 10 µM; hit rate 0.064% among 360,000; AID 504884; in the data active = activity above about 50%, passing the limit was not always enough; inconclusive = no clear call, values can overlap the other calls
Rv3671c inh: inhibitors of M. tuberculosis serine protease Rv3671c | P9WHR9 | inhibition, % at 5.96 µM | hit rate 0.048% among 320,000 | AID 2606; in the data active = inhibition above about 38%;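 also: extracellular domain of Rv3671c used as enzyme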
PfHsp40 rescue: compounds rescuing yeast from Plasmodium falciparum HSP40 toxicity. S. cerevisiae expressing PfHsp40, growth rescue, ATP luminescence. growth rescue, % at 12.5 µM. hit rate 0.68% among 340,000; in the data active = growth rescue above about 28%, passing the limit was not always enough; inconclusive = no clear call, values can overlap the other calls;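 also: yeast W303a lacking pdr1 and pdr3 grown in galactose medium; growth measured after three days at 30 °C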
UGM FP inh: inhibitors of M. tuberculosis UDP-galactopyranose mutase | purified UGM, fluorescence polarization probe displacement | inhibition, % at 10 µM | hit rate 0.06% among 320,000 | AID 504406 | P9WIQ1; in the data active = inhibition above about 10%, passing the limit was not always enough; inconclusive = no clear call, values can overlap the other calls
Target sequence (P9WIQ1 whole entry, looked up): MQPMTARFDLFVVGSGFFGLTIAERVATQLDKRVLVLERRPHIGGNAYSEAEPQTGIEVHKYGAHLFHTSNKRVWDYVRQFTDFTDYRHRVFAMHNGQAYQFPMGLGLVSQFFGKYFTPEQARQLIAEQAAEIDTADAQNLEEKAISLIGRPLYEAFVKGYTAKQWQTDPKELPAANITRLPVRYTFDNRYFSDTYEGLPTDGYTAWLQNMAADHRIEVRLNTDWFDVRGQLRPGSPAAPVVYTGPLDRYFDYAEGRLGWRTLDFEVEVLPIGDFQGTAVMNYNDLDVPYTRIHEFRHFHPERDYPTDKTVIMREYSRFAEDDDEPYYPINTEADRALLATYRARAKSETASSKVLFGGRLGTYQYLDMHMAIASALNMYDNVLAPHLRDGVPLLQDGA
FadD28 binding: inhibitors of Mycobacterium tuberculosis FadD28 bisubstrate binding | hit rate 0.22% among 360,000 | FadD28 bisubstrate probe binding, fluorescence polarization | inhibition, % at 12.5 µM | AID 588549; in the data active = inhibition above about 8.5%, passing the limit was not always enough; inconclusive = no clear call, values can overlap the other calls
Mtb betalactam: beta-lactam sensitization of Mtb H37Rv; AID 434955; hit rate 0.27% among 330,000; M. tuberculosis H37Rv growth with meropenem, percent inhibition; inhibition, % at 25 µM; call rule not given here;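 also: growth measured after seven days incubation then overnight dye step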
A number is an active result.

`CSc1ccc(/C=C(\C#N)C(=O)NC2CCCCC2C)cc1` (configuration not stated) gave Yp Topo-I inh inactive, Rv3671c inh inactive, PfHsp40 rescue inactive, UGM FP inh inactive, FadD28 binding inactive and Mtb betalactam inactive.
For COc1ccc(C)cc1NC(=O)COC(=O)c1ccc([N+](=O)[O-])o1 the results were Yp Topo-I inh inactive, Rv3671c inh inactive, PfHsp40 rescue 76.7, UGM FP inh inactive, FadD28 binding inactive and Mtb betalactam inactive.
O=C(NCc1ccncc1)c1ccccc1Nc1ccc(SC(F)F)cc1 was read as Yp Topo-I inh inactive, Rv3671c inh inactive, PfHsp40 rescue 473.7, UGM FP inh inactive, FadD28 binding inactive and Mtb betalactam inactive.
For CC(C)(C)NC(=O)CN(C(=O)CCC(=O)Nc1nccs1)c1ccccc1F the results were Yp Topo-I inh inactive and FadD28 binding inactive.
For CNc1ncnc2c1ncn2[C@H]1CN(CCN2CCOCC2)C[C@@H](CO)O1 the results were Yp Topo-I inh inactive and FadD28 binding inactive.
For O=C(COC(=O)CNC(=O)c1ccco1)Nc1ncc(Cl)cc1Cl the results were Yp Topo-I inh inactive, Rv3671c inh inactive, PfHsp40 rescue inactive, UGM FP inh inactive, FadD28 binding inactive and Mtb betalactam inactive.
`COc1ccc(/C=C2\SC(=O)NC2=S)cc1OC` gave Yp Topo-I inh inactive, Rv3671c inh inactive, PfHsp40 rescue 143, FadD28 binding inactive and Mtb betalactam inactive.
Cc1nc2ccc(NC(=O)C3(C)CCCN(C(C)C)C3)cc2o1 (configuration not stated) was read as Yp Topo-I inh inactive and FadD28 binding inactive.
Screening CCCNC(=O)C1(C)CCCN(C/C=C/c2ccccc2)C1 (configuration not stated) returned Yp Topo-I inh inactive and FadD28 binding inactive.
`COc1ccc2c(c1)CO[C@]21O[C@H](CCO)C[C@H](O)[C@H]1O` gave FadD28 binding inactive.
C[C@@]12C(=O)Nc3ccc(F)cc3C(=O)N1[C@H]1c3ccccc3OC[C@@H]1[C@@H]2c1ccccc1 was read as Yp Topo-I inh inactive, Rv3671c inh inactive, PfHsp40 rescue 138, UGM FP inh inactive, FadD28 binding inactive and Mtb betalactam inactive.
For C=CCn1c(O)c(N=Nc2ccccc2[N+](=O)[O-])c2ccccc21 the results were Yp Topo-I inh inactive and FadD28 binding inactive.
`Cc1cccc(-n2c(-c3ccco3)n[nH]c2=S)c1` gave Yp Topo-I inh inactive, Rv3671c inh inactive, PfHsp40 rescue inactive, UGM FP inh inactive, FadD28 binding inactive and Mtb betalactam inactive.
`COc1cccc2c1C(=O)c1c(O)c3c(c(O)c1C2=O)C[C@@](O)(C(=O)CO)C[C@@H]3O[C@H]1C[C@H](N)[C@H](O)[C@H](C)O1` gave Yp Topo-I inh inactive, Rv3671c inh inactive, PfHsp40 rescue 146, UGM FP inh 40, FadD28 binding 63 and Mtb betalactam inactive.
CCc1cc(C(=O)c2ccc(OC)cc2)c(N)s1 was read as Yp Topo-I inh inactive, Rv3671c inh inactive, PfHsp40 rescue inactive, UGM FP inh inactive, FadD28 binding inactive and Mtb betalactam inactive.
`C#CCOCCOCCOCCNc1nc(N2CCN(C(=O)CCCCCCCCCCNC(=O)Cn3cc(CCCCCN)nn3)CC2)nc(N2CCN(C(=O)CCCCCCCCCCNC(=O)[C@H]([C@@H](C)CC)n3cc(CCCCN=C(N)N)nn3)CC2)n1` gave Yp Topo-I inh inactive, Rv3671c inh inactive, PfHsp40 rescue 29, UGM FP inh inactive, FadD28 binding inactive and Mtb betalactam inactive.
Screening S=c1[nH]nc(-c2ccco2)n1-c1ccc(Br)cc1 returned Yp Topo-I inh inactive, Rv3671c inh inactive, PfHsp40 rescue 43, UGM FP inh inactive, FadD28 binding inactive and Mtb betalactam inactive.
For CN(C(=O)CSc1nnc(-c2ccccc2)n1C)C1CCS(=O)(=O)C1 (configuration not stated) the results were Yp Topo-I inh inactive, Rv3671c inh inactive, PfHsp40 rescue 44, UGM FP inh inactive, FadD28 binding inactive and Mtb betalactam inactive.
Screening COc1ccc(OC)c(NC(=O)C2(C)CCN2C(=O)Cc2ccc(Cl)cc2Cl)c1 (configuration not stated) returned Yp Topo-I inh inactive and FadD28 binding inactive.
`O=C(O)c1cc(N/N=C/C(Cl)=C/c2ccccc2)ccc1Cl` gave Yp Topo-I inh inactive, Rv3671c inh inactive, PfHsp40 rescue inactive, UGM FP inh inactive, FadD28 binding 19 and Mtb betalactam inactive.
Screening COc1ccc(-n2nnnc2C(c2ccnc3ccccc23)N2CCN(C/C=C/c3ccccc3)CC2)cc1 (configuration not stated) returned FadD28 binding inactive.
`Nc1ccn(C2OC(COP(=O)(O)O)C(O)C2O)c(=O)n1` (configuration not stated) gave Yp Topo-I inh inactive, PfHsp40 rescue inactive and FadD28 binding inactive.
`Cc1ccccc1NC(=O)c1cc(=O)c2ccccc2o1` gave Yp Topo-I inh inactive, Rv3671c inh inactive, PfHsp40 rescue inactive, UGM FP inh inactive, FadD28 binding inactive and Mtb betalactam inactive.
CCNC(=O)C1(C)CCCN(C(=O)c2cccc(C)c2C)C1 (configuration not stated) was read as Yp Topo-I inh inactive and FadD28 binding inactive.
For O=C(O)c1cc(NN=C2c3ccccc3-c3ccccc32)ccc1Cl the results were Yp Topo-I inh inactive, Rv3671c inh inactive, PfHsp40 rescue 138, UGM FP inh inactive, FadD28 binding 15 and Mtb betalactam inactive.
Screening CSc1ccc(OC2(C)CCN(Cc3ccc(C(C)C)cc3)C2)cc1 (configuration not stated) returned Yp Topo-I inh inactive and FadD28 binding inactive.
For O=[N+]([O-])c1ccc(S(=O)Cc2ccccc2)c([N+](=O)[O-])c1 (configuration not stated) the results were Yp Topo-I inh inactive, PfHsp40 rescue 253.2 and FadD28 binding inactive.
CCOc1ccc(S(=O)(=O)n2cc(F)c(=O)[nH]c2=O)cc1[N+](=O)[O-] was read as Yp Topo-I inh inactive, Rv3671c inh inactive, PfHsp40 rescue inactive, UGM FP inh inactive, FadD28 binding inactive and Mtb betalactam inactive.
CCOc1ncccc1C(=O)N(C)CC(=O)Nc1ccc(C)cc1 was read as Yp Topo-I inh inactive, Rv3671c inh inactive, PfHsp40 rescue inactive, UGM FP inh inactive, FadD28 binding inactive and Mtb betalactam inactive.
OC(Cc1ccccc1)c1ncc(-c2ccc(Cl)cc2)[nH]1 (configuration not stated) was read as Yp Topo-I inh inactive and FadD28 binding inactive.
COc1cccc(/C=C(/C(=O)OCC(=O)NC2CCCC(C)C2C)c2ccccc2)c1 (configuration not stated) was read as Yp Topo-I inh 60, Rv3671c inh inactive, PfHsp40 rescue inactive, UGM FP inh inactive, FadD28 binding inactive and Mtb betalactam inactive.
Screening CCC(C)C(=O)C(=O)N1CCC(n2nccc2NC(=O)CCOc2ccccc2)CC1 (configuration not stated) returned Yp Topo-I inh inactive and FadD28 binding inactive.
Screening Cc1ccc(Nc2ccc(-n3ccnc3)nn2)cc1C returned Yp Topo-I inh inactive, Rv3671c inh inactive, PfHsp40 rescue 66, UGM FP inh inactive, FadD28 binding inactive and Mtb betalactam inactive.
